Assay [1] is described as follows: ATG_CRE_CIS: Attagene CIS-FACTORIAL HepG2 Assay for human cAMP Responsive Element (CRE) binding protein 3 (AID 2282926). The conditions noted are these: HepG2 CRE cis-reporter, Attagene multiplexed mRNA; actives raise or lower the signal. The gist of the method: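 Readout: fluorescently labelled reporter transcripts resolved by capillary electrophoresis after RT-PCR, taken 24 h post-dosing in transfected HepG2. Endogenous transcription factor activity drives each cis-element reporter; gain or loss of signal fitted relative to DMSO control.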

For assay [2], the target named is CCAAT/enhancer-binding protein beta (Homo sapiens) (UniProt P17676). The experiment in a line: ATG_C_EBP_CIS: Attagene CIS-FACTORIAL HepG2 Assay for human CCAAT/Enhancer Binding Protein (C/EBP) beta (AID 2282927). The note with it: HepG2 Attagene cis-factorial transcription factor reporter; actives raise or lower the signal. In a few lines: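 Endogenous transcription factor activity in human liver HepG2 cells is inferred from induction of a CEBPB-linked reporter mRNA. Exposure lasts 24 h; activity is fitted in both directions relative to DMSO.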
CCAAT/enhancer-binding protein beta (Homo sapiens), sequence (P17676 whole entry, looked up): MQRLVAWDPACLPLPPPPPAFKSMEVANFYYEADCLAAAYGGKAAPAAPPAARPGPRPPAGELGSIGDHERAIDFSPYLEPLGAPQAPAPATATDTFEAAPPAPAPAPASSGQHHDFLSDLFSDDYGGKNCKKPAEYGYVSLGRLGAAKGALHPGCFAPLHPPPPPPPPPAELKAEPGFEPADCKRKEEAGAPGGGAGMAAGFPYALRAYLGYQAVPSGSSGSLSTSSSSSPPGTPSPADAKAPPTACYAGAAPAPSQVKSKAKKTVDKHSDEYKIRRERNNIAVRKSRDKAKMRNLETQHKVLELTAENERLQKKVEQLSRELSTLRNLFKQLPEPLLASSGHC

Assay [3] in a line: ATG_CMV_CIS: Attagene CIS-FACTORIAL HepG2 Assay for human CMV (Internal Marker) (AID 2282928).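 Further: endpoint acts as a background internal control marker rather than a target.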 The conditions noted are these: HepG2 CMV promoter reporter, transcription factor profiling; actives raise or lower the signal. In a few lines:
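Readout: fluorescent reporter cDNA fragments separated by capillary electrophoresis after RT-PCR and HpaI cut. Cells: HepG2 carrying transfected cis-promoter reporter constructs, dosed 24 h. Endpoint serves as background internal-marker control, fit bidirectionally versus DMSO.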

Assay [4] can be described thus: ATG_DR4_LXR_CIS: Attagene CIS-FACTORIAL HepG2 Assay for human Liver X Receptor (LXR), DR4 submotif (AID 2282929). The conditions noted are these: HepG2 Attagene DR4 cis-reporter, mRNA transcription; actives raise or lower the signal. In a few lines: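 Measures endogenous transcription factor activity via a DR4-driven reporter transcript in human HepG2 cells. Compounds incubated 24 h; mRNA quantified by RT-PCR and capillary electrophoresis, analysed as gain or loss of signal versus DMSO.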

For assay [5], the target named is Aryl hydrocarbon receptor (Homo sapiens) (UniProt P35869). The experiment in a line: ATG_Ahr_CIS: Attagene CIS-FACTORIAL HepG2 Assay for human Aryl Hydrocarbon Receptor (Ahr) (AID 2282930). The note with it: HepG2 AhR cis-factorial reporter transcription; actives raise or lower the signal. In a few lines: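 Transient MRTU transfection of HepG2 → 24 h compound exposure → total RNA, oligo(dT) RT → PCR, 6-FAM extension, HpaI cut → CE fluorescence. DMSO = baseline; bidirectional curve fit.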
Aryl hydrocarbon receptor (Homo sapiens), sequence (P35869 whole entry, looked up): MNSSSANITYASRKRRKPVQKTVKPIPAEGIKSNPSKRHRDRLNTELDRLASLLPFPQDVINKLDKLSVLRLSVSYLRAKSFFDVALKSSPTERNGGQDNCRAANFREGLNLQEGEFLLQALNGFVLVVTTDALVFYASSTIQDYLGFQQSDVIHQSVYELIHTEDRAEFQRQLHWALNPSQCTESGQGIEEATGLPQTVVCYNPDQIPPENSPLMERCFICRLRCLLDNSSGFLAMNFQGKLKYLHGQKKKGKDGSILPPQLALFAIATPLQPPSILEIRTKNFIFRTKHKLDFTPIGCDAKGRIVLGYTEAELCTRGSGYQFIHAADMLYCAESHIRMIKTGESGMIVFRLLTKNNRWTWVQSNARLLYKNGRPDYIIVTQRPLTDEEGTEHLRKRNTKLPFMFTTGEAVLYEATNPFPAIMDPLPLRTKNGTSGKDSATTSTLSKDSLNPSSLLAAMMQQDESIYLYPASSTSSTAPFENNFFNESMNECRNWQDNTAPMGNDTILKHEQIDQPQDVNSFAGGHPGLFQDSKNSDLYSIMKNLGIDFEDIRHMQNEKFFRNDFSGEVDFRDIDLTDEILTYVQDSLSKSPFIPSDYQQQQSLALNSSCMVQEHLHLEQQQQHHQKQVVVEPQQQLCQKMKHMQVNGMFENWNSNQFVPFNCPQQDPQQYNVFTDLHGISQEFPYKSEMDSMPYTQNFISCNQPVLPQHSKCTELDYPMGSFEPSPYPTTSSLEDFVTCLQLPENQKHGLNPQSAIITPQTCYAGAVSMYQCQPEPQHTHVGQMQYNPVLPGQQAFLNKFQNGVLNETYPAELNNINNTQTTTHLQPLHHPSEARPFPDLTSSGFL

Assay [6] can be described thus: ATG_AP_1_CIS: Attagene CIS-FACTORIAL HepG2 Assay for human Activator Protein 1 (AP-1) (AID 2282931). The conditions noted are these: HepG2 Attagene cis-factorial AP-1 reporter mRNA; actives raise or lower the signal. The gist of the method:
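Bidirectional concentration-response fitting against DMSO controls. Underlying signal: reporter mRNA from cis-promoter constructs in transiently transfected HepG2, measured after 24 h by RT-PCR and capillary electrophoresis.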

Assay [7] is described as follows: ATG_AP_2_CIS: Attagene CIS-FACTORIAL HepG2 Assay for human Activator Protein 2 (AP-2) (AID 2282932). The conditions noted are these: HepG2 AP-2 cis-reporter, Attagene transcription factor profiling; actives raise or lower the signal. In a few lines:
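Endogenous transcription factor activity is reported through transfected multiplex reporter constructs in HepG2, after 24 h of compound exposure. Transcripts were quantified by RT-PCR and capillary electrophoresis of fluorescent fragments. Bidirectional fit against DMSO.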

Assay [8] is described as follows: ATG_BRE_CIS: Attagene CIS-FACTORIAL HepG2 Assay for human Bone Morphogenetic Protein (BMP) Response Element (BRE) (AID 2282933). The note with it: HepG2 BMP response element reporter, Attagene transcription factor profiling; actives raise or lower the signal. In a few lines:
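HepG2 cells transiently transfected with multiplexed cis-element reporter units were dosed with chemical for 24 h. Reporter mRNA was measured by RT-PCR with fluorescent labelling, HpaI digestion and capillary electrophoresis; bidirectional fitting relative to DMSO.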

For assay [9], the target named is Retinoic acid receptor alpha (Homo sapiens) (UniProt P10276). The experiment in a line: ATG_DR5_RAR_CIS: Attagene CIS-FACTORIAL HepG2 Assay for human Retinoic Acid Receptor Alpha (RARE), DR5 submotif (AID 2282934).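 On AC50: reporter responds to endogenous RAR alpha beta and gamma in HepG2 not RARA alone.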 The note with it: HepG2 Attagene cis-factorial RARE DR5 reporter, mRNA; actives raise or lower the signal. The gist of the method:
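Transient MRTU transfection of HepG2; 24 h compound treatment; TriZol RNA, oligo(dT) RT, PCR, FAM labelling, capillary electrophoresis. Bidirectional fit vs DMSO. Endogenous TF activity at DR5 RARE.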

In assay [10] the target is Transcription factor E2F1 (Homo sapiens) (UniProt Q01094). The experiment in a line: ATG_E2F_CIS: Attagene CIS-FACTORIAL HepG2 Assay for human E2F Transcription Factor 1 (AID 2282935). The conditions noted are these: HepG2 Attagene cis-reporter, E2F reporter RNA transcripts; actives raise or lower the signal. The gist of the method:
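Gain or loss of reporter transcript, fitted against DMSO, reflects E2F1-driven transcription. Transiently transfected HepG2 dosed 24 h before RNA isolation. Quantified by fluorescent RT-PCR products separated by capillary electrophoresis.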

Assay [11] can be described thus: ATG_E_Box_CIS: Attagene CIS-FACTORIAL HepG2 Assay for human Enhancer Box (E-box) (AID 2282936). The note with it: HepG2 E-box cis-reporter transcription, actives raise or lower the signal. In a few lines: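 E-box-driven reporter transcripts measured in transiently transfected HepG2 after 24 h exposure: RNA reverse-transcribed, PCR-amplified, fluorescently labelled, digested and resolved by capillary electrophoresis. Gain or loss relative to DMSO.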

The nature of assay [12]: ATG_M_61_CIS: Attagene CIS-FACTORIAL HepG2 Assay for M61 Transcription Factor (Internal Marker) (AID 2282937). The note with it: HepG2 Attagene CIS-FACTORIAL M61 internal marker reporter; actives raise or lower the signal. The gist of the method: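 Fluorescence from labelled cDNA fragments, separated by capillary electrophoresis, quantifies reporter induction. HepG2 cells bearing transiently transfected cis-promoter MRTUs were incubated with test chemical for 24 h; DMSO defined baseline for gain/loss fitting.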

A short description of assay [13]: ATG_EGR_CIS: Attagene CIS-FACTORIAL HepG2 Assay for human Early Growth Response 1 (EGR1) (AID 2282938). The note with it: HepG2 Attagene CIS-FACTORIAL EGR reporter mRNA; actives raise or lower the signal. In a few lines:
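Cell-based multiplex transcription assay: HepG2 carrying transfected cis-element reporter units, 24 h chemical treatment. Fluorescence from capillary electrophoresis of RT-PCR products gives mRNA levels; fitting is bidirectional relative to DMSO.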

A short description of assay [14]: ATG_M_19_CIS: Attagene CIS-FACTORIAL HepG2 Assay for M19 Transcription Factor (Internal Marker) (AID 2282939). The conditions noted are these: HepG2 Attagene CIS-FACTORIAL M19 internal marker reporter; actives raise or lower the signal. The gist of the method: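 HepG2 cells transiently transfected with cis-regulated multiple reporter transcription units were dosed for 24 h; reporter mRNA was quantified by RT-PCR, 6-FAM primer-extension labelling, HpaI digestion and capillary electrophoresis, with bidirectional fitting against DMSO baseline.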

Assay [15] concerns the target Hepatocyte nuclear factor 3-beta (Homo sapiens) (UniProt Q9Y261). The experiment in a line: ATG_FoxA2_CIS: Attagene CIS-FACTORIAL HepG2 Assay for human Forkhead box A2 (FOXA2) (AID 2282942). The conditions noted are these: HepG2 cis-reporter transcription factor activity, 24 h; actives raise or lower the signal. The gist of the method:
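In transiently transfected human HepG2 cells, promoter-driven reporter mRNA levels after 24 h chemical exposure are determined via RT-PCR with capillary electrophoresis. DMSO serves as baseline for bidirectional fitting.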

Assay [16] in a line: ATG_FoxO_CIS: Attagene CIS-FACTORIAL HepG2 Assay for human Forkhead box O (FoxO) (AID 2282943). The conditions noted are these: HepG2 Attagene cis-reporter, FoxO element, mRNA; actives raise or lower the signal. The gist of the method: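 HepG2, transient MRTU transfection (cis element, endogenous TFs). Dose 24 h. TriZol RNA → oligo(dT) RT → PCR → 6-FAM primer extension → HpaI cut → CE. Gain/loss vs DMSO.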

Assay [17] is described as follows: ATG_GLI_CIS: Attagene CIS-FACTORIAL HepG2 Assay for human Zinc Finger Protein GLI1 (AID 2282945). The conditions noted are these: HepG2, Attagene cis-factorial reporter mRNA, GLI element; actives raise or lower the signal. In a few lines: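 Bidirectional curve fits relative to DMSO, using reporter mRNA levels from RT-PCR plus capillary electrophoresis. Cells were HepG2 transiently carrying cis-regulated reporter constructs, harvested 24 h after dosing.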

For assay [18], the target named is Bile acid receptor (Homo sapiens) (UniProt Q96RI1). The experiment in a line: ATG_IR1_CIS: Attagene CIS-FACTORIAL HepG2 Assay for human Nuclear Receptor Subfamily 1 Group H Member 4 (NR1H4), IR1 submotif (AID 2282946). The note with it: IR1 reporter transcription, actives raise or lower the signal. The gist of the method: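 HepG2 cells transiently transfected with multiplexed cis-element reporter units read endogenous transcription factor activity. After 24 h compound exposure, reporter mRNA was quantified by RT-PCR, fluorescent labelling, HpaI digestion and capillary electrophoresis; bidirectional fitting versus DMSO baseline.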
Bile acid receptor (Homo sapiens), sequence (Q96RI1 whole entry, looked up): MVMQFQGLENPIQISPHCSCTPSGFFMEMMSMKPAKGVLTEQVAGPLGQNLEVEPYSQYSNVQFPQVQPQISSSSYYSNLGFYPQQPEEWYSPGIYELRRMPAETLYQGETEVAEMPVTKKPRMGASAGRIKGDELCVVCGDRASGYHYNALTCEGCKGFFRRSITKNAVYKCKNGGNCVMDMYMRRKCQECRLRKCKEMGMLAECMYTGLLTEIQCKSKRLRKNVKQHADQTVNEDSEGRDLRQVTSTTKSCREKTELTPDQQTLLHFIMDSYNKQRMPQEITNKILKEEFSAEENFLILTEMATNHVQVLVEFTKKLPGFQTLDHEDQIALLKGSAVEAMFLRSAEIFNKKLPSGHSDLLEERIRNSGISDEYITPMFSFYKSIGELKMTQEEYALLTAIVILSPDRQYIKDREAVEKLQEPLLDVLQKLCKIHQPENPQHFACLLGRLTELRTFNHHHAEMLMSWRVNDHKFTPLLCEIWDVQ

Assay [19] can be described thus: ATG_Ets_CIS: Attagene CIS-FACTORIAL HepG2 Assay for human Erythroblast Transformation Specific (ETS) (AID 2282941). The note with it: HepG2 ETS cis-reporter transcription, actives raise or lower the signal. The gist of the method:
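RT-PCR/capillary electrophoresis fluorescence read-out of reporter mRNA; HepG2 transient multi-reporter transfection; 24 h compound exposure; gain or loss of signal fitted bidirectionally relative to DMSO.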

Assay [20] is described as follows: ATG_GATA_CIS: Attagene CIS-FACTORIAL HepG2 Assay for human GATA Binding Protein (AID 2282944). The note with it: HepG2 GATA cis-element reporter, Attagene multiplex mRNA; actives raise or lower the signal. In a few lines: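 HepG2 cells transiently transfected with multiplexed cis-element reporter units reflecting endogenous transcription factor activity; reporter mRNA measured after 24 h dosing by RT-PCR, 6-FAM labeling, HpaI digestion and capillary electrophoresis. Bidirectional fitting versus DMSO baseline.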

Active and inactive are the calls of the source. How the source made its calls: active means hit-call score of the fitted dose curve at least 0.9, where 1 is the maximum; inactive means score below 0.9.

By AC50 is commonly meant the midpoint of the concentration-response curve, whichever way the signal moves.

Hepatocyte nuclear factor 3-beta (Homo sapiens), sequence (Q9Y261 whole entry, looked up): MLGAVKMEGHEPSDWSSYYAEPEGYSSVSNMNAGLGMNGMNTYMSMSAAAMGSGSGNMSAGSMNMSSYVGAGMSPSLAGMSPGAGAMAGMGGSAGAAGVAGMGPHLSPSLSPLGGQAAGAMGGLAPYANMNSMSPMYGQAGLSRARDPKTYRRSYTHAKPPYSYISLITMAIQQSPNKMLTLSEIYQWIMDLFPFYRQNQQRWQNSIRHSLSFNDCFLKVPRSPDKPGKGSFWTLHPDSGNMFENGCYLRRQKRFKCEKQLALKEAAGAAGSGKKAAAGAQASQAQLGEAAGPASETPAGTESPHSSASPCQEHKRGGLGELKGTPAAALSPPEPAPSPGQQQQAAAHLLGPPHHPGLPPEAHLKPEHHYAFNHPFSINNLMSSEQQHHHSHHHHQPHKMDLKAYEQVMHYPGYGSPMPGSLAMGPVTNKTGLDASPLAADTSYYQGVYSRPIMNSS
Retinoic acid receptor alpha (Homo sapiens), sequence (P10276 whole entry, looked up): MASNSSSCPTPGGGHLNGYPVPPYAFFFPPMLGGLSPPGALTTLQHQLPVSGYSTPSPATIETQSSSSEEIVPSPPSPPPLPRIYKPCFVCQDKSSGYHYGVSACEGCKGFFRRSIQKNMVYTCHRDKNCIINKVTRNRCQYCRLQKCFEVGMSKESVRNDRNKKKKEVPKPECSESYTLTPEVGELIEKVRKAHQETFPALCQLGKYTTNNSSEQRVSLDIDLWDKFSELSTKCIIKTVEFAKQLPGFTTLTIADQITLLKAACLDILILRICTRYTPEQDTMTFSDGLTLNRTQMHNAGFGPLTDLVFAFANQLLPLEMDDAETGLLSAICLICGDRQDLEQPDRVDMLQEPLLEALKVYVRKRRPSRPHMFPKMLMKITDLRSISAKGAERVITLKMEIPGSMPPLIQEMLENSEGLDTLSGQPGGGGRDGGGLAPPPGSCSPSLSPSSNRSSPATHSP
Transcription factor E2F1 (Homo sapiens), sequence (Q01094 whole entry, looked up): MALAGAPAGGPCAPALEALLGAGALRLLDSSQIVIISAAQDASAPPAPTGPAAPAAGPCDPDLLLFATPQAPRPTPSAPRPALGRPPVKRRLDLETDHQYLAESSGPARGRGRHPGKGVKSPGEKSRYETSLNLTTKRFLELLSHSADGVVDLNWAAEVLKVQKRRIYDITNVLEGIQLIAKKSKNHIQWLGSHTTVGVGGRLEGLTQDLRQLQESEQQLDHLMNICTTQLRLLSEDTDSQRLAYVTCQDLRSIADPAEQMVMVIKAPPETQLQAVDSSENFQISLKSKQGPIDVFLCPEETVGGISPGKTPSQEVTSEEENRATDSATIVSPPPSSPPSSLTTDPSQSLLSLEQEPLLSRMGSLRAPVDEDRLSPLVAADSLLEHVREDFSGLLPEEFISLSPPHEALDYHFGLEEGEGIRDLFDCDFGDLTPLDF

In the case of `C=CC(=O)OCCCC`, the outcome in assay [1], in assay [2], in [3], in [4], in assay [5] and in assay [6] was inactive. The outcome in assay [7], in assay [8], in assay [9], in assay [10], in assay [11] and in assay [12] was inactive. Also, the call in [13], in [14], in [15], in assay [16], in assay [17] and in assay [18] was inactive.

As to `CS(=O)(=O)c1ccc(C2=C(c3ccccc3)C(=O)OC2)cc1`, the outcome in assay [1], in [2], in assay [3], in assay [4], in assay [6] and in assay [7] was inactive. Besides, the call in assay [8], in assay [9], in assay [10], in assay [11], in assay [12] and in assay [13] was inactive. Moreover, the compound was classed as inactive in [14], in assay [19], in [15], in assay [20], in assay [17] and in [18]. In addition, the AC50 in assay [5] is 0.0408 µM (active).

On to `CSCCC=O`, for which the outcome in assay [1], in [2], in assay [3], in assay [4], in assay [5] and in assay [6] was inactive. Besides, the call in assay [7], in assay [8], in assay [10], in [11], in assay [12] and in assay [13] was inactive. The result in [14], in [19], in assay [15], in [20], in assay [17] and in assay [18] was inactive. The AC50 in [9] is 25.5 µM (active).

For the compound `CCCCCc1ccco1`, the outcome in assay [1], in [2], in assay [3], in assay [5], in [7] and in assay [8] was inactive. In addition, the call in assay [9], in assay [10], in assay [11], in assay [12], in assay [14] and in [15] was inactive. Also, the result in assay [20] and in assay [17] was inactive. For the same compound, the AC50 was 101 µM (active) in assay [4], 90.9 µM (active) in assay [6], 108 µM (active) in assay [13] and 105 µM (active) in assay [18].
